# Rows were chosen to be rich in hits. Some 2% of all compounds tested hit in one or more screens of this group.
# aSyn rescue = rescues yeast growth from alpha-synuclein toxicity; actives 0.14% (n = 370,000); Yeast expressing alpha-synuclein, growth rescue, BacTiter-Glo, 24 h; AID 652106; Potency, µM (titrated, usually from 46.1 µM), inactives show at the highest dose growth rescue (activation), hits mostly activators; note: % of control where 0% means no effect; nearly all actives have a fitted effect of over 65% in size
#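 Rescue of yeast growth: cells expressing toxic alpha-synuclein, induced in galactose at OD600 0.02, incubated with compound 24 h at 30 C. ATP luminescence quantified growth; inhibitors of toxicity appear as activators.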
# Rango-impB inh = Rango-importin beta binding inhibition; Rango CFP/YFP FRET sensor + importin beta, 45 min; Potency, µM (doses to about 92.2 µM), inactives show at the top dose inhibition of complex formation; actives 0.031% (n = 340,000); AID 540263; calls by dose curve;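 note: 0% = DMSO wells and 100% = buffer wells lacking importin beta; nearly all actives have a fitted effect of over 15% in size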
# Target sequence (Q14974 whole entry, looked up): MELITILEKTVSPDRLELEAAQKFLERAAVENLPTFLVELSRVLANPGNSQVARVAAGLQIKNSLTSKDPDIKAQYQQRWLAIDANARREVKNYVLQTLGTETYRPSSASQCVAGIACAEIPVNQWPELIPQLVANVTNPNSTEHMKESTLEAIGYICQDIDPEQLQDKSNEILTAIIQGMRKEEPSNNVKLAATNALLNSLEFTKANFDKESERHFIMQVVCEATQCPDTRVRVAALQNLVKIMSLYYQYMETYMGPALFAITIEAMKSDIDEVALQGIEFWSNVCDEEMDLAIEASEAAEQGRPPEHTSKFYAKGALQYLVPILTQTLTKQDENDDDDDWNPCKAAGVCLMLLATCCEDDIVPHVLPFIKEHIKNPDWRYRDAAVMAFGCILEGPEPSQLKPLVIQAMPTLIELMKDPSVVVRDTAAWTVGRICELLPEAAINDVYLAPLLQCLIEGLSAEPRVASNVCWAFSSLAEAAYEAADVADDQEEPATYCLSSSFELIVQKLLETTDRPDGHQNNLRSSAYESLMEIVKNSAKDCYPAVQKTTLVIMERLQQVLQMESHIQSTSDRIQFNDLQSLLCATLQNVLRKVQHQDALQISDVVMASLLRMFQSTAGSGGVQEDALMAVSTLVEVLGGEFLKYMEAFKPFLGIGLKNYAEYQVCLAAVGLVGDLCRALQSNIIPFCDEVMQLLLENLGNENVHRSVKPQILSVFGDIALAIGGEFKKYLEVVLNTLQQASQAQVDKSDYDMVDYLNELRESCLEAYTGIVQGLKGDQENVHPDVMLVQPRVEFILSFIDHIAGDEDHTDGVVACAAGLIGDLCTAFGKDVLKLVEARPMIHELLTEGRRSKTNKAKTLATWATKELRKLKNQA
#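 FRET biosensor (snurportin 1 IBB flanked by EYFP and cerulean), 50 nM, with compound 5 min, then 0.125 microM importin beta in PBS, 1 mM DTT, 0.02% Tween-20, 0.1% BSA. CFP/YFP ratio read after 45 min at room temperature; pre-read flags interference.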
# Rango release inh = prevents RanGTP from dissociating the Rango-importin beta complex. Biochemical FRET Rango-importin beta, RanGTP-induced dissociation. Potency, µM (top dose mostly 46.1 µM), inactives show top-dose activity change, negative = inhibition. actives 0.071% (n = 340,000). AID 540253; calls by dose curve; note: % of control where 0% means no effect; nearly all actives have a fitted effect of over 45% in size
#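 Rango FRET biosensor (snurportin-1 IBB flanked by N-terminal EYFP and C-terminal CFP10) at 0.1 uM, with 0.25 uM importin beta in PBS, 1mM DTT, 0.02% Tween-20, 0.1% BSA. 0.6 uM Ran, 2mM GTP and 0.2 uM RCC1 were then added for 45 min at room temperature. Inhibition read as loss of FRET rise.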
# S-ASM inh = human S-ASM enzyme inhibition; P17405; placental ASM, HMU-PC fluorogenic substrate, 60 min; Potency, µM (doses to about 57.5 µM), for the others: at the highest dose activity change, negative = inhibition, hits mostly inhibitors; actives 0.006% (n = 340,000); AID 504937
#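 Steps: dispense placental human ASM, pin compound, wait 10 min at room temperature, add HMU-PC0 substrate at 9 uM final, incubate 60 min at 37 °C, add stop solution raising pH to 10, read fluorescence.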
# Abeta rescue = A-beta toxicity reversal in yeast. Potency, µM (top dose mostly 46.1 µM), hits mostly activators. actives 0.063% (n = 410,000). yeast expressing A-beta42, growth rescue, OD600, 48 h; response scale: 0% DMSO, 100% iron-clioquinol control. AID 1347071; note: nearly all actives have a fitted effect of over 55% in size
#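 Yeast A-beta toxicity model in growth medium with pinned compounds, 48 h at 30 C; growth read as absorbance at 600 nm. Normalized to FeCl3/clioquinol equimolar mix (positive) and DMSO (negative).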
# TDP-43 yeast inh = rescues yeast growth from TDP-43 toxicity; TDP-43 expressing yeast growth rescue, BacTiter-Glo, 24 h; Potency, µM (doses to about 46.1 µM), without a hit: at the top dose growth rescue (activation), usual class: activators; actives 1.8% (n = 410,000); AID 652104; note: % of control where 0% means no effect; nearly all actives have a fitted effect of over 50% in size
#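 In this qHTS, compounds that restore growth of yeast expressing TDP-43 appear as activators. Cells (OD600=0.02, galactose medium, raffinose-pregrown) are incubated with compound 24 hr at 30 deg C and growth is quantified by BacTiter-Glo.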
# The depositor's hits bear a star; i = inactive; ? = inconclusive; nt = no result shown; [ ] = remark or other dose. Unless noted, calls come from the whole dose curve; as a rule, active = well fitted curve in the direction sought with a large enough effect; inconclusive = small, poorly fitted or top-dose-only effect, or another doubt; inactive = no such curve, though single readings can be large; an effect the other way counts as inactive or inconclusive. Potency is the fitted concentration of half-maximal effect.
SMILES,aSyn rescue,Rango-impB inh,Rango release inh,S-ASM inh,Abeta rescue,TDP-43 yeast inh
Cc1ccccc1-c1nc2scc(CCNC(=O)c3ccco3)n2n1,nt,nt,nt,nt,i,18µM*
CCCCOc1ccc(CC(=O)NO)cc1,7%,-3%,-6%,?,i,?
CCOc1ccc(C(=O)CC(C(=O)O)N2CCCCC2)cc1 (stereo not given),1%[1.84 µM],-1%,26%,3%,i,35µM*
Cc1ccc(-c2nc3sccn3c2Nc2ccccc2C)cc1,nt,nt,nt,nt,i,35µM*
CCOc1ccc(C(=O)Nc2ccc(-c3cc4ccccc4oc3=O)cc2)cc1Br,nt,nt,nt,nt,i,23%
CC(C)(C)c1ccc(CC(=O)N2CCC2(C)C(=O)NCc2ccc(Cl)cc2)cc1 (stereo not given),0%,nt,nt,nt,i,0%
O=C(Nc1ccccc1)c1cccc2c(-c3cccnc3)coc12,0%,nt,nt,nt,i,14µM*
O=c1[nH][nH]c2c1[C@H](c1ccc(Cl)cc1)O[C@H](C1CC1)C2,1%,nt,nt,nt,i,11µM*
O=c1cc(CNc2cc(C(F)(F)F)cc(C(F)(F)F)c2)nc2sccn12,-10%,3%,21%,-1%,i,18µM*
Cc1c(CCNC(=O)c2ccc(Br)o2)sc2nc(-c3ccc(Cl)cc3)nn12,nt,nt,nt,nt,i,?
Nc1nc(=S)c2snnc2[nH]1,0%,nt,nt,nt,nt,nt
Cn1cc(-c2ccc3c(c2)OCO3)c2ccccc21,2%,nt,nt,nt,i,25µM*
COc1cccc(C2=NO[C@@H]3C(=O)N(c4ccc5c(c4)OCCO5)C(=O)[C@H]23)c1OC,-1%,-4%,9%,0%,i,-3%
O=S(=O)(c1ccc(Oc2ccc3c(c2)OCO3)c(S(=O)(=O)N2CCOCC2)c1)N1CCOCC1,-1%,nt,nt,nt,nt,nt
COCCn1c(SCc2cnc(-c3ccccc3)s2)nnc1-c1ccncc1,-6%,-4%,-1%,0%,i,2%
CC1=C(C(=O)Nc2ccccc2)C(c2ccc(Cl)cc2)n2c(s/c(=C/c3cccc(OCC(=O)O)c3)c2=O)=N1 (stereo not given),-2%,?,-15%,25µM*,i,10%
O=C1[C@H]2[C@H](C=CC[C@H]2C(=O)N2CCN(c3ccccc3)CC2)CCN1Cc1ccccc1,?,-3%,-12%,-5%,i,28µM*
Cc1cc(Nc2cccc(Cl)c2)nc2ccc(NC(=O)c3ccc(F)cc3Cl)cc12,nt,nt,nt,nt,i,20µM*
O=C1[C@H]2[C@H](C=CC[C@H]2C(=O)N2CCN(c3ccccc3)CC2)CCN1Cc1ccc(Cl)c(Cl)c1,?,-5%,-5%,-15%,i,6%
CC1CN(C(=O)N2CCC(C(=O)NCCCc3ccccc3)CC2)c2ccccc2O1 (stereo not given),nt,nt,nt,nt,i,16%
Cc1ccc(C)c(NC(=O)CN(C)C(=O)c2ccc(-c3ccc(Cl)cc3)o2)c1,-2%,0%,24%,-1%,i,8%
CN(C)c1ccc(-c2ccc(CCO)cc2)cc1,1%,nt,nt,nt,nt,nt
O=C(Cn1ncc(Cl)c(Cl)c1=O)c1ccc2c(c1)OCCO2,?,1%,9%,1%,i,22µM*
COc1ccccc1C(=O)OCc1cc(=O)n2ccsc2n1,12%,-1%,-3%,-1%,i,16µM*
CSc1ccc(CCNC(=O)C2CCCN(S(=O)(=O)N(C)c3ccc(F)cc3)C2)cc1 (stereo not given),nt,nt,nt,nt,i,0%
SMILES,aSyn rescue,Rango-impB inh,Rango release inh,S-ASM inh,Abeta rescue,TDP-43 yeast inh
CC(=O)c1sc(=S)n(Cc2ccccc2)c1C,0%,0%,-2%,0%,i,13µM*
CC(C)C1C(=O)N(Cc2cn(CCC3OCCO3)nn2)CCS(=O)(=O)N1Cc1ccc(-c2ccc(F)cc2Cl)cc1 (stereo not given),?,nt,nt,nt,i,22µM*
CC(C)N(C(=O)[C@H]1C[C@H](CC(=O)NCC23CC4CC(CC(C4)C2)C3)C(=O)N2CCc3c([nH]c4cc(-c5ccco5)ccc34)[C@]12C)C(C)C,-10%,0%,-14%,?,i,1%
CN(C(=O)c1cccc(NC(=O)Cc2ccc([N+](=O)[O-])cc2)c1)C1CCCCC1,2%,-5%,5%,-10%,i,12%
CCc1ccc(NC(=O)CSc2nc3c(sc4ccccc43)c(=O)n2CCCOC(C)C)cc1,nt,nt,nt,nt,i,-32%
CCOCCc1nnc(NC(=O)C(=O)c2cc(C)n(-c3cccc(C)c3)c2C)s1,nt,nt,nt,nt,i,35µM*
O=C(COc1ccc2ccccc2c1)NCCn1ccc2ccccc21,?,-2%,-5%,-16%,?,22µM*
O=C(Nc1ccccc1-c1ccccc1)c1cnccn1,0%,3%,-14%,0%,i,18µM*
COc1ccc(C(=O)/C=C/C(=O)N(CC(=O)NC2CCCCC2)Cc2cccs2)c(O)c1,2%,-3%,12%,-4%,i,20µM*
CCOc1ccc(-c2nc3n(c(=O)c2C#N)CCCS3)cc1,2%,?,-10%,-2%,i,27%
COc1ccc(N2CCN(C(=O)c3cnc(N4CCOCC4)c4ccccc34)CC2)cc1,nt,nt,nt,nt,i,?
Cc1cc(C)cc(OCc2cc(=O)n3c4c(sc3n2)CCCC4)c1,nt,nt,nt,nt,i,13%
Cc1ccc(O)c(NC(=O)C2CC(c3c(F)cccc3Cl)=NO2)c1 (stereo not given),nt,-3%,-5%,-3%,i,3.5µM*
CC(=O)c1ccc(C(=O)Nc2nnc(-c3ccc(Cl)cc3)o2)cc1,3.2µM*,0%,-6%,-2%,6.3µM*,10µM*
COc1ccc([C@H]2CC(=O)C=C(c3cccc(C(F)(F)F)c3)C2)cc1,-5%,0%,-8%,-12%,i,?
COc1ccc2c(c1)-c1ccccc1S(=O)(=O)N2C,-6%,-6%,-2%,3%,i,11µM*
COc1ccc(/C=N/NC(=O)C[n+]2ccccc2)c(OC)c1OC,22µM*,4%,1%,5%,i,17%
CCCCCCn1c(-c2cccs2)n[nH]c1=S,2%,-1%,10%,-7%,6.3µM*,-12%[0.397 µM]
COc1ccc2c(c1)C=C/C2=C/c1ccc(N(C)C)cc1,-8%,nt,nt,nt,nt,nt
CCNC(=S)N(Cc1ccc(OC)cc1)C1CC(=O)N(c2ccc(OCC)cc2)C1=O (stereo not given),9%,0%,1%,-9%,i[9.22 µM],-3%
Cc1ccc(C(=O)O)cc1N1C(=O)c2cccc3c([N+](=O)[O-])ccc(c23)C1=O,-18%,?,?,-5%,i,20%

# Bioassay records deposited in PubChem by National Center for Advancing Translational Sciences (NCATS).
